Source: PubChem BioAssay (National Center for Advancing Translational Sciences (NCATS))
TDP1 cell CPT = DT40-hTDP1 cell growth loss with CPT. chicken DT40 Tdp1-/-;hTDP1 cells + 20 nM CPT, ATP luminescence, 48 h. hit rate 12% among 420,000. Potency, µM (series often up to 46.2 µM), inactives show at the highest dose activity change, negative = growth inhibition, most hits filed as inhibitors; also: % is scaled to controls: 0 for no effect and ±100 for the full control effect; nearly all actives have a fitted effect of over 55% in size
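Cell growth measured by CellTiter-Glo luminescence after a minimum 48 h, 37 C compound exposure with 20 nM CPT in Tdp1-knockout DT40 cells stably expressing hTDP1, seeded 400/well; qHTS titration format.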
HT1080NT lethal = kills 2HG-producing HT-1080-NT fibrosarcoma cells. Potency, µM (series often up to 46.1 µM), without a hit: top-dose activity, negative = less viability, usual class: cytotoxic. hit rate 1.6% among 360,000. HT-1080-NT fibrosarcoma viability, CellTiter-Glo ATP luminescence, 48 h;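 also: NT is the 2HG producing partner of a matched IDH1 knockdown line; 0% = DMSO-treated cells and -100% = media-only wells without cells; nearly all actives have a fitted effect of over 55% in size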
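Fibrosarcoma NT cells, 750 per well in 5% FBS RPMI, were exposed to compound for 48 hours. Viability: CellTiter-Glo luminescence.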
TDP1 cell noCPT = qHTS for Inhibitors of human tyrosyl-DNA phosphodiesterase 1 (TDP1): qHTS in cells in absence of CPT; DT40 Tdp1-/- hTDP1 cells, no CPT, ATP luminescence, 48 h; Potency, µM (doses to about 46.2 µM), for inactives: at the top dose activity change, negative = growth inhibition, usual class: inhibitors; hit rate 15% among 420,000; AID 686978, 2013; also: % is scaled to controls: 0 for no effect and ±100 for the full control effect; nearly all actives have a fitted effect of over 55% in size
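Compound effects on proliferation are scored in DT40 Tdp1-/-;hTDP1 cells in the absence of CPT. ATP levels (CellTiter-Glo luminescence) are recorded after a ≥48 hr, 37 °C incubation.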
HT1080 IDH1KD tx = kills HT-1080 cells with IDH1 knockdown; HT-1080 IDH1 knockdown viability, ATP luminescence, 48 h; hit rate 2% among 360,000; AID 686971; Potency, µM (titrated, usually from 46.1 µM), inactives show at the highest dose activity, negative = toxicity, actives largely listed as cytotoxic;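 also: 0% = DMSO wells and -100% = cell-free medium wells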
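Using the IDH1-knockdown HT-1080 line run in the same batch and compound series as the NT line, viability after 48 h at 37 °C was determined by CellTiter-Glo luminescence and expressed as % activity.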
HepG2 tox = counter-screen for TGF-b inhibitors: cytotoxicity in HepG2 cells. hit rate 0.76% among 410,000. Potency, µM (top dose mostly 46.1 µM), inactives show at the highest dose activity change, negative = cytotoxicity, actives largely listed as cytotoxic. AID 588856. HepG2 CAGA-GFP viability, ATP luminescence, 18 h
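HepG2 CAGA-GFP cells (1000/well, DMEM with 1% FBS) received compound, then TGF-beta at 500 pg/mL final, and were incubated 18 hours at 37 degrees C. Viability was read by CellTiter-Glo luminescence. Media-only wells were set as complete cell-killing and DMSO as no toxicity.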
TGFb inhibitor = blocks TGF-b signaling; HepG2 CAGA-GFP TGF-b/SMAD3 reporter, GFP fluorescence, 18 h; TGF-beta stimulated, 500 pg/mL final; Potency, µM (series often up to 46.1 µM), inactives show at the top dose activity, negative = inhibition, usual class: inhibitors; hit rate 1.2% among 410,000; AID 588855; also: % is scaled to controls: 0 for no effect and ±100 for the full control effect; nearly all actives have a fitted effect of over 65% in size
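HEPG2 CAGA-GFP cells (1000/well, DMEM with 1% FBS) were pre-incubated 2 h at 37 degrees C, given compound by pin tool, then stimulated with TGF-beta at 500 pg/mL final for 18 h before per-cell GFP fluorescence imaging.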
An asterisk follows results filed as active; ? = inconclusive; . = no result given; [ ] = remark or other dose. A selection: hits, their analogues and other compounds. The true share with any hit is near 17%. Calls follow the shape of the dose curve; as a rule, active = well fitted curve in the direction sought with a large enough effect; inconclusive = small, poorly fitted or top-dose-only effect, or another doubt; inactive = no such curve, though single readings can be large; an effect the other way counts as inactive or inconclusive. Potency is read from the fitted curve at half-maximal effect.

SMILES	TDP1 cell CPT	HT1080NT lethal	TDP1 cell noCPT	HT1080 IDH1KD tx	HepG2 tox	TGFb inhibitor
Cc1ccc(CC2CC(=O)N(c3nc4ccccc4n3C)C2=O)cc1 (stereo not drawn)	-14%	0%	1%	3%	-40%	-8%
CCN1CCN(C(=O)c2sc3ncnc(N4CCc5ccccc5C4)c3c2C)CC1	?	-5%	?	-21%	-20%	14%
Cc1cc(C)cc(NS(=O)(=O)c2ccc(NC(=S)NC(=O)c3ccc(Br)o3)cc2)c1	16µM*	?	16µM*	?	-85%	?
CC(C)C(=O)Nc1ccc2nc(SCC(=O)N3CCc4ccccc43)sc2c1	10µM*	.	4.1µM*	.	-13%	-26%
COc1ccc(CCN(C)C/C=C/c2ccccc2[N+](=O)[O-])cc1OC	?	-4%	?	1%	-43%	-11%
Cc1c(OCc2ccccc2)c(=O)ccn1Cc1ccccc1	-23%	5%	-21%	10%	-2%	5%
CCc1ccc(NC(=O)N2CCN(c3nnc(C)c4c(C)n(-c5ccc(Cl)cc5)nc34)CC2)cc1	?	.	23µM*	.	4%	-3%
Cc1ccc(C)c(OCc2cc(C(=O)N3CCN(C4CCCCC4)CC3)no2)c1	?	-5%	?	-4%	-30%	-18%
COC(=O)CC1SC(=O)NC1=Nc1cccc(C)c1 (stereo not drawn)	8%	17%	10%	13%	49%	1%
CC(CCc1ccccc1)NC(=O)Cn1ncc2c3ccccc3n(Cc3ccccc3)c2c1=O (stereo not drawn)	?	.	?	.	-1%	-8%
O=C(Cn1nnc2ccccc21)c1ccc([N+](=O)[O-])cc1	?	-1%	?	14%	-10%	-20%
Cc1cccc(-n2c(SCC(=O)NCC3CCCO3)nc3ccccc3c2=O)c1C (stereo not drawn)	15µM*	2%	23µM*	-1%	-22%	7%
COc1ccc(C(C(=O)NCC2CCCO2)N(Cc2ccccc2)C(=O)CNC(=O)c2ccco2)cc1OC (stereo not drawn)	0%	-2%	-14%	-1%	-11%	3%
Cc1nc(SCC(=O)CC(=O)OC(C)C)c(C#N)c(C)c1C	21µM*	8%	?	0%	-3%	0%
O=C(NCc1ccc(Cl)cc1)c1ccc(-c2ccc(F)c(F)c2)c2ccoc12	?	-5%	?	-2%	-37%	-18%
COC(=O)c1ccc(C23CC4(C2)[C@H](CN(Cc2cccnc2)[C@@H]4c2ccccc2)C3c2ccccc2)cc1 (stereo partly drawn)	23µM*	0%	23µM*	-22%	-21%	?
CCOC(=O)c1c(C)oc2ncnc(NCCc3ccccc3)c12	21µM*	.	23µM*	.	-24%	?
Cc1cc(SCC(=O)c2cccs2)nc2ccccc12	16µM*	-15%	?	-9%	-35%	-15%
Cc1cc(C)nc(SCC(=O)Nc2sc3c(c2C#N)CCC(C)C3)n1 (stereo not drawn)	21µM*	-3%	15µM*	-14%	-23%	0%
CN(Cc1ccccc1)S(=O)(=O)c1ccc2[nH]c3c(c2c1)CCCCC3	?	.	16µM*	.	-20%	?
O=C(CCS(=O)(=O)Cc1ccccc1)Nc1nc2c(s1)CCCC2	?	?	26µM*	8.9µM*	13%	?
CC(Cc1cnccn1)NC(=O)c1cc(COc2ccc(F)cc2F)on1 (stereo not drawn)	?	17%	5%	13%	-5%	-6%
CN(CC(=O)Nc1ccc(Cl)c(Cl)c1)C1CCCCC1	?	11%	?	9%	-44%	?
O=C(O)c1ccc(CNCc2ccc(F)cc2)cc1	1%	7%	-1%	12%	-2%	20%
O=C(CSC1=Nc2ccccc2C2=NC(CCC(=O)NC3CCCCC3)C(=O)N12)Nc1cccc(C(F)(F)F)c1 (stereo not drawn)	?	.	23µM*	.	-24%	-27%
SMILES	TDP1 cell CPT	HT1080NT lethal	TDP1 cell noCPT	HT1080 IDH1KD tx	HepG2 tox	TGFb inhibitor
CCc1nc(NCC2CC2)c2nnn(Cc3ccccc3)c2n1	?	-6%	?	-17%	-26%	-5%
CC(C)Oc1ccc(/C(O)=C2/C(=O)C(=O)N(CCN3CCNCC3)C2c2cccc([N+](=O)[O-])c2)cc1 (stereo not drawn)	3%	2%	-3%	0%	-1%	-7%
COc1ccc(OCC(=O)N2CCc3ccccc32)c([N+](=O)[O-])c1	-21%	4%	-18%	-1%	-13%	1%
COc1ccc2cc(CN(Cc3ccco3)C(=S)NCC3CCCO3)c(=O)[nH]c2c1 (stereo not drawn)	?	2%	?	9%	4%	4%
O=C(COC(=O)c1nc(Cl)ccc1Cl)Nc1cccc(S(=O)(=O)N2CCOCC2)c1	-14%	-3%	0%	0%	0%	-14%
CC(=O)CC(c1ccc([N+](=O)[O-])cc1)c1c(O)c2ccccc2oc1=O (stereo not drawn)	2%	-18%	?	-2%	-20%	-8%
Cc1ccsc1CN(C)C(=O)CN1C(=O)NC2(CCCc3ccccc32)C1=O (stereo not drawn)	-22%	1%	-6%	-1%	-16%	-15%
CC1CCN(Cc2cc(=O)oc3ccc(C(C)C)cc23)CC1	26µM*	-1%	?	-2%	-13%	-9%
Cc1ccc(S(=O)(=O)N2CCN(c3ccnc4cc(Cl)ccc34)CC2)cc1	23µM*	?	23µM*	-29%	2%	?
FC(F)(F)c1cnc(-c2cc3c(c(OCC4CCCO4)c2)OCCN(Cc2cccn2-c2nccs2)C3)c(Cl)c1 (stereo not drawn)	15%[9.04 µM]	.	-7%	.	.	.
COc1cccc(CNC(=O)CCNC(=O)C2CCN(S(=O)(=O)c3ccccc3)CC2)c1	-7%	8%	-20%	10%	3%	7%
Cc1ccc(C(=O)NC(C)c2ccc3c(c2)OCO3)s1 (stereo not drawn)	13µM*	6%	16µM*	-1%	8%	-4%
COc1cccc(CN2CCN(C3CCN(c4ccccc4C)CC3)CC2CCO)c1 (stereo not drawn)	?	1%	18µM*	-14%	-37%	?
COC(=O)c1ccc(NC(c2ccc(Cl)cc2)P(=O)(OC)OC)cc1 (stereo not drawn)	-26%	-5%	?	0%	-2%	-1%
Cc1ccc2nc(N3C(=O)CNC3=S)sc2c1	15µM*	?	?	16µM*	-136%	11µM*
CC(C)(C)OC(=O)N1CCC[C@H]1C(=O)Nc1ccc(S(=O)(=O)C(F)F)cc1	13µM*	1%	?	0%	-18%	-28%
Cc1ccc(NS(=O)(=O)c2ccc(NC(=O)c3ccc(Br)o3)cc2)c(C)c1	?	?	26µM*	?	-10%	?
Cc1nc(-n2nc(C)c(Cc3ccccc3Cl)c2C)sc1C(=O)N1CCCCC1C (stereo not drawn)	?	.	21µM*	.	-8%	-13%
CCCCSc1nc2ccc(Nc3nc(N4CCOCC4)nc(N4CCOCC4)n3)cc2s1	?	?	21µM*	?	0%	-9%
